This is part of a sample that, as a whole, favours compounds with a hit. Of some 79,000 tested, about 15% had one in any assay. Activity calls are given as the source filed them. No stated cut-off is given here; in the data, active means growth inhibition above about 70%; inactive means the rest.
Columns and labels:
[1] = NCI Yeast Anticancer Drug Screen. Data for the rad50 strain (AID 155);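 further: 0% = growth of vehicle-only cultures of the same strain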; conditions: S. cerevisiae rad50 strain growth inhibition, active compounds read high
Method in brief: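 A DNA repair-deficient yeast mutant serves as the test organism; compound-induced growth inhibition is calculated against vehicle-treated cells.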

[2] = NCI Yeast Anticancer Drug Screen. Data for the mec2-1 strain (AID 157); conditions: S. cerevisiae mec2-1 strain, active compounds read high
Method in brief: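 Yeast mec2-1 mutant treated with compound. Readout: growth inhibition vs vehicle controls.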

[3] = NCI Yeast Anticancer Drug Screen. Data for the sgs1 mgt1 strain (AID 161);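 further: 0% = growth of cultures given vehicle only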; conditions: S. cerevisiae sgs1 mgt1 strain, active compounds read high
Method in brief: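 Test agents were incubated with a DNA-repair-mutant yeast strain. Growth was then read and compared against vehicle-treated controls.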

[4] = NCI Yeast Anticancer Drug Screen. Data for the cln2 rad14 strain (AID 165);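 further: 0% = growth equal to vehicle treated cultures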; conditions: S. cerevisiae cln2 rad14 strain, active compounds read high
Method in brief: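 cln2 rad14 yeast strain; compound exposure; growth inhibition read vs vehicle controls.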

[5] = NCI Yeast Anticancer Drug Screen. Data for the bub3 strain (AID 167); conditions: S. cerevisiae bub3 mutant strain, active compounds read high
Method in brief: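 Inhibition values come from growth of compound-treated mutant yeast normalised to vehicle-treated controls.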

[6] = NCI Yeast Anticancer Drug Screen. Data for the mlh1 rad18 strain (AID 175); conditions: S. cerevisiae mlh1 rad18 strain growth inhibition, active compounds read high
Method in brief: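 Yeast w/ defined DNA-repair lesions; compound exposure; growth vs vehicle controls → % inhibition.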

[7] = at 5.0 µM (retest, dose inferred, filed as 0.5)
[8] = at 50.0 µM (retest, dose inferred, filed as 5.0)

Measured: growth inhibition

CC1c2c(n(C)c3ccccc23)C2CCC3(CO3)C1N2Cc1ccccc1 (centres undefined)
inactive: [1]; [7] 25% | [2]; [7] 22% | [3]; [7] 42% | [4]; [7] 24% | [5]; [7] 26% | [6]; [7] 35%
active: [1]; [8] 97% | [1]; at 50.0 µM 90.5% | [2]; [8] 99% | [2]; at 50.0 µM 92% | [3]; [8] 99% | [3]; at 50.0 µM 93.3% | [4]; [8] 98% | [4]; at 50.0 µM 90% | [5]; [8] 99% | [5]; at 50.0 µM 92.5% | [6]; [8] 98% | [6]; at 50.0 µM 92.2%

CC12CCC3C(CC=C4CC(SC(=N)N)CCC43C)C1CCC2=O (centres undefined)
inactive: [1]; [7] 0% | [1]; [8] 33% | [1]; at 50.0 µM 67.3% | [2]; [7] 5% | [2]; [8] 51% | [2]; at 50.0 µM 48.3% | [3]; [7] 21% | [4]; [7] 9% | [4]; [8] 19% | [4]; at 50.0 µM 59.7% | [5]; [7] 11% | [5]; [8] 50% | [5]; at 50.0 µM 66.8% | [6]; [7] 8% | [6]; [8] 31% | [6]; at 50.0 µM 59.6%
active: [3]; [8] 72% | [3]; at 50.0 µM 75.5%

CCN1C(C)N1P(=S)(OC1CC(C)(C)N(O)C(C)(C)C1)OC1CC(C)(C)N(O)C(C)(C)C1 (centres undefined)
inactive: [1]; [7] -2% | [1]; [8] 3% | [1]; at 50.0 µM 45.9% | [2]; [7] -6% | [2]; [8] 6% | [3]; [7] -3% | [3]; [8] 1% | [3]; at 50.0 µM 32.2% | [4]; [7] -3% | [4]; [8] 4% | [5]; [7] -5% | [5]; [8] 5% | [6]; [7] -5% | [6]; [8] 12% | [6]; at 50.0 µM 14.6%
active: [2]; at 50.0 µM 91.3% | [4]; at 50.0 µM 90.3% | [5]; at 50.0 µM 98.1%

CC(CCC/C=C/CCCN(C)C(=N)N)CC(C)C1OC(=O)C(C)C(O)/C=C/C(C)C(O)C(C)C(O)C(C)C(O)CCCC(O)CC2(O)OC(CC(OC(=O)CC(=O)O)CC(O)CC(O)C(C)C(O)/C=C/C=C/C1C)CC(O)C2O (centres undefined)
active: [1]; [8] 99% | [1]; at 50.0 µM 92.9% | [2]; [8] 99% | [2]; at 50.0 µM 94.1% | [3]; [8] 99% | [3]; at 50.0 µM 93.6% | [4]; [8] 99% | [4]; at 50.0 µM 92.2% | [5]; [8] 99% | [5]; at 50.0 µM 93.1% | [6]; [8] 99% | [6]; at 50.0 µM 92.8%
inactive: [1]; [7] -79% | [2]; [7] 7% | [3]; [7] 6% | [4]; [7] 21% | [5]; [7] 9% | [6]; [7] 13%

O=[N+]([O-])c1cc(Cl)ccc1S(=O)(=O)F
active: [1]; [7] 98% | [1]; [8] 98% | [1]; at 50.0 µM 99.7% | [2]; [7] 98% | [2]; [8] 99% | [2]; at 50.0 µM 99.6% | [3]; [7] 99% | [3]; [8] 99% | [3]; at 50.0 µM 99.5% | [4]; [7] 98% | [4]; [8] 98% | [4]; at 50.0 µM 99.2% | [5]; [7] 98% | [5]; [8] 98% | [5]; at 50.0 µM 99.5% | [6]; [7] 96% | [6]; [8] 98% | [6]; at 50.0 µM 99.5%

Cc1ccc(C(=O)C2C(c3ccccc3)N2C2CCCCC2)cc1 (centres undefined)
active: [1]; [8] 95% | [2]; [8] 88% | [3]; [8] 89% | [4]; [8] 96% | [5]; [8] 85% | [6]; [8] 92% | [6]; at 50.0 µM 71.6%
inactive: [1]; [7] 0% | [1]; at 50.0 µM 11.1% | [2]; [7] -8% | [2]; at 50.0 µM 7.95% | [3]; [7] -1% | [3]; at 50.0 µM 57.5% | [4]; [7] -20% | [4]; at 50.0 µM 0.3% | [5]; [7] -8% | [5]; at 50.0 µM 19.8% | [6]; [7] 2%

OC1CCCC2CCCNC12 (centres undefined)
active: [1]; [7] 84% | [1]; [8] 97% | [1]; at 50.0 µM 86.4% | [2]; [7] 79% | [2]; [8] 98% | [2]; at 50.0 µM 90% | [3]; [7] 97% | [3]; [8] 98% | [3]; at 50.0 µM 90% | [4]; [7] 81% | [4]; [8] 98% | [4]; at 50.0 µM 86.3% | [5]; [7] 96% | [5]; [8] 98% | [5]; at 50.0 µM 91.8% | [6]; [7] 73% | [6]; [8] 97% | [6]; at 50.0 µM 91.2%

CCC[CH2][Sn]1([CH2]CCC)[O]CC(CN2CCCCC2)[O]1 (centres undefined)
inactive: [1]; [7] 25% | [2]; [7] 20% | [3]; [7] 32% | [4]; [7] 22% | [5]; [7] 34% | [6]; [7] 30%
active: [1]; [8] 94% | [1]; at 50.0 µM 82.7% | [2]; [8] 95% | [2]; at 50.0 µM 85.4% | [3]; [8] 95% | [3]; at 50.0 µM 82.8% | [4]; [8] 91% | [4]; at 50.0 µM 78.5% | [5]; [8] 96% | [5]; at 50.0 µM 88% | [6]; [8] 96% | [6]; at 50.0 µM 87%

CCOc1ccc(CCNC)c2c1ccc1ccc(OC)c(O)c12
inactive: [1]; [7] -1% | [2]; [7] -5% | [3]; [7] -3% | [4]; [7] 5% | [5]; [7] -4% | [6]; [7] 6%
active: [1]; [8] 97% | [1]; at 50.0 µM 97.3% | [2]; [8] 98% | [2]; at 50.0 µM 99% | [3]; [8] 98% | [3]; at 50.0 µM 98.1% | [4]; [8] 98% | [4]; at 50.0 µM 92.2% | [5]; [8] 98% | [5]; at 50.0 µM 97.8% | [6]; [8] 96% | [6]; at 50.0 µM 98%

Clc1nc(Cl)nc(Nc2ccccc2Cl)n1
active: [1]; [8] 96% | [1]; at 50.0 µM 99% | [2]; [8] 97% | [2]; at 50.0 µM 96.7% | [3]; [8] 98% | [3]; at 50.0 µM 98.9% | [4]; [8] 97% | [4]; at 50.0 µM 95.8% | [5]; [7] 82% | [5]; [8] 99% | [5]; at 50.0 µM 98.6% | [6]; [8] 95% | [6]; at 50.0 µM 97.2%
inactive: [1]; [7] 67% | [2]; [7] 40% | [3]; [7] 53% | [4]; [7] 21% | [6]; [7] 24%

Cc1cc[n+](C2C(=O)c3ccccc3C(=O)C2Nc2cc(Cl)ccc2Cl)cc1 (centres undefined)
active: [1]; [8] 96% | [1]; at 50.0 µM 96.8% | [2]; [8] 98% | [2]; at 50.0 µM 98.8% | [3]; [8] 99% | [3]; at 50.0 µM 78.9% | [4]; [8] 95% | [5]; [8] 98% | [5]; at 50.0 µM 98.5% | [6]; [8] 98% | [6]; at 50.0 µM 94.5%
inactive: [1]; [7] 19% | [2]; [7] 11% | [3]; [7] 11% | [4]; [7] 5% | [4]; at 50.0 µM 66.2% | [5]; [7] 15% | [6]; [7] 12%

O=C1CN2CCCCC2CN1 (centres undefined)
inactive: [1]; [7] -159% | [1]; [8] -143% | [1]; at 50.0 µM -13.2% | [2]; [7] -43% | [2]; [8] -47% | [2]; at 50.0 µM 7.9% | [3]; [7] -59% | [3]; [8] -56% | [3]; at 50.0 µM -2.65% | [4]; [7] -58% | [4]; [8] -60% | [4]; at 50.0 µM 24.9% | [5]; [7] -73% | [5]; [8] -71% | [5]; at 50.0 µM 1.8% | [6]; [7] -137% | [6]; [8] -114% | [6]; at 50.0 µM 5.35%

C1OCC2[CH2][Hg][S][Hg][CH2]C1O2
inactive: [1]; [7] 29% | [2]; [7] 34% | [3]; [7] 67% | [4]; [7] 19% | [5]; [7] 20% | [6]; [7] 36%
active: [1]; [8] 95% | [1]; at 50.0 µM 92.8% | [2]; [8] 97% | [2]; at 50.0 µM 94.8% | [3]; [8] 98% | [3]; at 50.0 µM 95.5% | [4]; [8] 95% | [4]; at 50.0 µM 92.6% | [5]; [8] 96% | [5]; at 50.0 µM 95.2% | [6]; [8] 94% | [6]; at 50.0 µM 91.3%

— PubChem BioAssay (NCI)
